Inconclusive results are not listed. The source made the active and inactive calls. The call rests on the fitted dose curve; in most records, active means well fitted cell-killing curve with a large enough effect; inconclusive means small, poorly fitted or top-dose-only effect, or effect the other way; inactive means flat fitted curve, though single readings scatter.
Experiments:
Assay in all cases: Primary qHTS to identify gynecologic anti-cancer compounds using libraries of approved drugs and bioactive compounds (AID 1345084); further: nearly all actives have a fitted effect of over 55% in size
Settings in all cases: Gynecologic cancer cell panel viability, ATPlite luminescence, 48 h; series mostly up to 57.5 µM
PA-1 = tested on: PA-1
Procedure, shortened: (§1)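 Cells, 1,000 per well, were allowed to settle for 16 h at 37 C before compound addition. Five concentrations were tested for 48 h, and viability was read by ATPlite luminescence after 15 min at room temperature.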

SKOV3 = tested on: SKOV3
Procedure, shortened: as §1

Tov-21-G = tested on: Tov-21-G
Procedure, shortened: as §1

Tov112D = tested on: Tov112D
Procedure, shortened: as §1
On the % scale 0 is the no-effect control and ±100 the full control effect; potency means the concentration at half of the fitted maximal effect.

O=C1CCC(=O)N(O)CCCCCNC(=O)CCC(=O)N(O)CCOCCNC(=O)CCC(=O)N(O)CCCCCN1
inactive: Potency (PA-1) | Potency (SKOV3) | Potency (Tov-21-G) | Potency (Tov112D)

Nc1nc2c(c(=O)[nH]1)C[C@@H](CCc1ccc(C(=O)N[C@@H](CCC(=O)O)C(=O)O)cc1)CN2
active: Potency (PA-1) 282 nM | Potency (Tov-21-G) 100 nM | Potency (Tov112D) 1260 nM
inactive: Potency (SKOV3)

CC1CCC2(OC1)OC1CC3C4CC=C5CC(O)CC(O[C@@H]6OC[C@@H](O)[C@H](O)[C@H]6O)C5(C)C4CCC3(C)C1(O)C2C (stereo partly drawn)
inactive: Potency (PA-1) | Potency (SKOV3) | Potency (Tov-21-G) | Potency (Tov112D)

CC(=O)CCC1=C(C)C(O[C@@H]2O[C@H](CO)[C@@H](O)[C@H](O)[C@H]2O)C(O)CC1(C)C (stereo partly drawn)
inactive: Potency (PA-1) | Potency (SKOV3) | Potency (Tov-21-G) | Potency (Tov112D)

COC1C(CO)OC(n2cnc3c(=O)[nH]cnc32)C1O (stereo not drawn)
inactive: Potency (PA-1) | Potency (SKOV3) | Potency (Tov-21-G) | Potency (Tov112D)

CC(=O)O[C@H]1CC[C@@]2(C)C(CC[C@@H](C)[C@]23Cc2c(O)cc4c(c2O3)CN([C@@H](CCC(=O)O)C(=O)O)C4=O)C1(C)C (stereo partly drawn)
inactive: Potency (PA-1) | Potency (SKOV3) | Potency (Tov-21-G) | Potency (Tov112D)

CC(c1ncncc1F)C(O)(Cn1cncn1)c1ccc(F)cc1F (stereo not drawn)
inactive: Potency (PA-1) | Potency (SKOV3) | Potency (Tov-21-G) | Potency (Tov112D)

COc1ccc(/C=C/C(=O)O[C@H]2[C@H](O[C@H]3[C@@H]4C=CO[C@@H](O[C@@H]5O[C@H](CO)[C@@H](O)[C@H](O)[C@H]5O)[C@@H]4[C@@]4(CO)O[C@@H]34)O[C@@H](C)[C@H](O)[C@H]2OC(C)=O)cc1
inactive: Potency (PA-1) | Potency (SKOV3) | Potency (Tov-21-G) | Potency (Tov112D)

CC1(C)C[C@H](O)C[C@@]2(C)OC(=O)C=C12
inactive: Potency (PA-1) | Potency (SKOV3) | Potency (Tov-21-G) | Potency (Tov112D)

c1cn2cc(-c3ccc4cn[nH]c4c3)nc(Nc3ccc(N4CCOCC4)cc3)c2n1
active: Potency (PA-1) 1780 nM | Potency (SKOV3) 2820 nM | Potency (Tov-21-G) 2240 nM | Potency (Tov112D) 2240 nM

C[C@@H]1O[C@@H](O[C@H]2[C@H](OC(=O)[C@]34CCC(C)(C)C[C@H]3C3=CCC5[C@@]6(C)C[C@H](O)[C@H](O[C@@H]7O[C@H](CO)[C@@H](O)[C@H](O)[C@H]7O)[C@@](C)(CO)C6[C@H](O)C[C@@]5(C)[C@]3(C)C[C@H]4O)OC[C@H](O)[C@@H]2O)[C@H](O)[C@H](O)[C@H]1O[C@@H]1OC[C@@H](O)[C@H](O[C@H]2OC[C@](O)(CO)[C@H]2O)[C@H]1O (stereo partly drawn)
inactive: activity change, negative = cytotoxicity (PA-1) 24.7% [at 6.55 µM] | activity change, negative = cytotoxicity (SKOV3) 19.1% [at 6.55 µM] | activity change, negative = cytotoxicity (Tov-21-G) 8.26% [at 6.55 µM] | activity change, negative = cytotoxicity (Tov112D) 8.3% [at 6.55 µM]

Cc1ccc(NC(=O)C(=O)NC2CC(C)(C)NC(C)(C)C2)cc1
inactive: Potency (PA-1) | Potency (SKOV3) | Potency (Tov-21-G) | Potency (Tov112D)

CC1OC(OC2C(C)OC(OC3C(OC(=O)C45CCC(C)(C)CC4C4=CCC6C7(C)CCC(OC8OC(C(=O)O)C(O)C(O)C8OC8OC(CO)C(O)C(OC9OC(C)C(O)C(O)C9O)C8O)C(C)(CO)C7CCC6(C)C4(C)CC5)OC(CO)C(O)C3O)C(O)C2O)C(O)C(O)C1O (stereo not drawn)
inactive: activity change, negative = cytotoxicity (PA-1) 0.842% [at 6.55 µM] | activity change, negative = cytotoxicity (SKOV3) 0% [at 6.55 µM] | activity change, negative = cytotoxicity (Tov-21-G) 2.91% [at 6.55 µM] | activity change, negative = cytotoxicity (Tov112D) 13.7% [at 6.55 µM]

Cc1onc(C(=O)N2CCN(C(c3ccc(Cl)cc3)c3ccc(Cl)cc3)CC2)c1[N+](=O)[O-]
active: Potency (PA-1) 8910 nM | Potency (SKOV3) 7940 nM | Potency (Tov-21-G) 1120 nM | Potency (Tov112D) 7940 nM

CC(=O)N1CCN(C(=O)Cc2ccc(Nc3ncc(F)c(Nc4ccc(C(=O)Nc5ccccc5Cl)cc4)n3)cc2)CC1
active: Potency (PA-1) 11200 nM | Potency (SKOV3) 22400 nM | Potency (Tov-21-G) 25100 nM | Potency (Tov112D) 3980 nM

CNC(=S)NS(=O)(=O)c1cc(CCNC(=O)c2cc(Cl)ccc2OC)ccc1OC
inactive: Potency (PA-1) | Potency (SKOV3) | Potency (Tov-21-G) | Potency (Tov112D)

O=C(CC(c1ccccc1)c1ccccc1)N1CCN(C(c2ccccc2)c2ccccc2)CC1
inactive: Potency (PA-1) | Potency (SKOV3) | Potency (Tov-21-G) | Potency (Tov112D)
